Consider 39 compounds from PubChem BioAssay AID926 (National Center for Advancing Translational Sciences (NCATS), 2007).

Values joined by “and” are separate entries in the source; they are usually repeats but may differ in a detail not shown here. Equal entries are not always repeated. Hit rate of the full screen: of about 73,000 compounds, about 350 (0.48%) were called active. Inconclusive results (about 17%) are left out. Calls come from the whole dose curve; as a rule, active = well fitted activation curve with a large enough effect in the main read-out, with a control signal flat (not every such curve was filed as active); inconclusive = small, poorly fitted or top-dose-only effect, or a change in a side signal; inactive = no such curve, though single readings can be large or run the other way; reference of the percent scale not stated here. The full list was thinned out, with actives kept by preference.

Assay [1] can be described thus: qHTS Assay for Agonists of the Thyroid Stimulating Hormone Receptor. The conditions noted are these: HEK293-CNG-TSHR cells, membrane potential dye, cAMP; measured here: parental cells max response. The source says:
(§1) NIH Chemical Genomics Center [NCGC]
(§2) NIH Molecular Libraries Screening Centers Network [MLSCN]
(§3) PI Name: Dr. Marvin Gershengorn, NIH
(§4) Thyroid Stimulating Hormone Receptor
(§5) TSH is an alpha/beta heterodimeric glycoprotein hormone secreted from the anterior pituitary gland which belongs to the glycoprotein hormone family. The actions of TSH are mediated by a seven-transmembrane receptor, which upon TSH binding couples preferentially to the G-alpha (s) protein (Gs), resulting in activation of adenylate cyclase and increase in cyclic adenosine 3', 5' monophosphate (cAMP). The TSH receptor (THSR) is mainly expressed in thyroid follicular cells and regulates their growth and function. Recombinant TSH is used to activate TSHR in patients with thyroid cancer receiving thyroid hormone suppression therapy and to screen for residual tumor after surgery, but it is expensive and must be administered intramuscularly. An orally active small molecule TSHR agonist would serve as an invaluable research tool for studying TSHR pharmacology and physiology, and would have multiple advantages in therapeutic settings. However, no selective small molecule agonist of the TSH receptor exists, and no small molecule screen for TSHR agonists has ever been reported.
(§6) This cell based assay utilized a cyclic nucleotide gated ion channel (CNG) as a biosensor for cAMP induction by potential TSHR agonists.
(§7) HEK 293 cells stably expressing the TSHR as well as a modified CNG were purchased from BD biosciences. Stimulation of cAMP production causes the CNG to open and subsequent membrane depolarization to occur. A fluorescent membrane potential dye (BD biosciences) was utilized to detect cAMP stimulation in TSHR cells.
(§8) The cells were maintained in DMEM medium (Invitrogen) containing 10 % FBS (Hyclone), 100 units/ml Penicillin, 100 ug/ml Streptomycin (Invitrogen), and 250 ug/ml Geneticin (Invitrogen) and 1 ug/ml Puromycin (Invitrogen) at 37C in 5% CO2. HEK 293 cells expressing CNG but without TSHR (parental cells) were used in concert to control for compounds signaling through endogenous receptors and targets of HEK 293 cells.
(§9) NCGC Assay Protocol Summary:
(§10) High Throughput Screening. Freshly passaged cells (TSHR or parental) were dispensed into 1536-well assay plates at 4 ul/well in DMEM containing phenol red (Invitrogen), 10% FCS (Hyclone), and 100 units/ml Penicillin, 100 ug/ml Streptomycin (Invitrogen) and incubated at 37 C with 5% CO2 for 20 to 36 hrs before the robotic screening. The screen was initiated by addition of 4 ul/well membrane potential dye containing 100 uM RO 20-1724 (Sigma Aldrich), followed by 60 min incubation at room temperature to allow for dye equilibration across the cell membrane. 23 nl/well compound or control was then added to the assay plates, which were incubated for additional 30 min before reading a Envision fluorescence plate reader (Perkin Elmer) in bottom-read mode for fluorescence intensity (emission at 590 nm).
(§11) Keywords: Thyroid-stimulating hormone TSH, TSHR, TSHR agonist, quantitative high throughput screening, qHTS, HTS, probe identification, CNG, cAMP, cyclic nucleotide gated ion channel PubChem

Assay [2] concerns the target Thyrotropin receptor (Homo sapiens) (UniProt P16473). The description is as above. The conditions noted are these: HEK293-CNG-TSHR cells (CNG channel as cAMP sensor), membrane potential dye, cAMP; series mostly up to 57.1 µM.
From the text: as §1, §2, §3, §4, §5, §6, §7, §8, §9, §10, §11
Potency is the fitted concentration of half-maximal effect.

Thyrotropin receptor (Homo sapiens), sequence (P16473 whole entry, looked up): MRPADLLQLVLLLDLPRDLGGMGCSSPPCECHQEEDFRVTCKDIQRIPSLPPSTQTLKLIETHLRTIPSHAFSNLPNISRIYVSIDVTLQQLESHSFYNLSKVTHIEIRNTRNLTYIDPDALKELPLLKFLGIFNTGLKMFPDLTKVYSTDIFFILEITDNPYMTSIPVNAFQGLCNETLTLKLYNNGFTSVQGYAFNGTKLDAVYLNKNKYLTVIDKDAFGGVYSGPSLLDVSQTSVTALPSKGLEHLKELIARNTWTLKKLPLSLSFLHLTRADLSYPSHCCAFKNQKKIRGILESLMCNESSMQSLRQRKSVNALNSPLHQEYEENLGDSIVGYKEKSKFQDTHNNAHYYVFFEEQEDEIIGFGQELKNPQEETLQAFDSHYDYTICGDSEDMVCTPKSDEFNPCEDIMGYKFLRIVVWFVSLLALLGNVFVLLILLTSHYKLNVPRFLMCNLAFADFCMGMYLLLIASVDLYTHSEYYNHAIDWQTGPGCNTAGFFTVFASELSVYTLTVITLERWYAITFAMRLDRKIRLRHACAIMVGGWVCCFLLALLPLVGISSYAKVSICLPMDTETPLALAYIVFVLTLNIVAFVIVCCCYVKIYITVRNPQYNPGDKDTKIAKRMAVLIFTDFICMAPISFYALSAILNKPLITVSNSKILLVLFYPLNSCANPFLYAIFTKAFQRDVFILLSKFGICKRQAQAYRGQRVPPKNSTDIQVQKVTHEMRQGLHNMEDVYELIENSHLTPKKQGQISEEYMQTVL

For `O=C(c1cccs1)N1CCN(Cc2ccc3c(c2)OCO3)CC1`, in assay [1], the activation turned out to be -2.72%. The Potency entry in assay [2] was “inactive”.

In the case of `CN1CCc2nc(-c3ccccc3)c(-c3ccccc3)cc2C1`, the activation was 0.173% in assay [1] and 2% [at 11.4 µM] (inactive) in assay [2].

In the case of `Fc1ccc(-c2nnc3sc(-c4ccc5c(c4)OCO5)nn23)cc1`, the activation in assay [1] was 23.4%. In addition, in assay [2], the Potency result is “inactive”.

For the compound `COc1ccc(-c2nnn(Cc3nc(N)nc(N4CCCCC4)n3)n2)cc1`, in assay [1], the activation worked out at 22%. For the same compound, the Potency in assay [2] is 31.6 µM (active).

For `CNC(=O)c1c(NC(=O)c2ccc(S(=O)(=O)N3CCOCC3)cc2)sc2c1CCC2`, the activation in assay [1] is 0.0362%. Moreover, the Potency result in assay [2] is “inactive”.

Take `CSc1ccc(Cl)c(C(=O)OCC(=O)N2CC(C)OC(C)C2)c1` (stereo not drawn): the activation in assay [1] amounted to 6.62%. In addition, in assay [2], the Potency result is “inactive”.

On to `O=C(O)COc1nsnc1N1CCOCC1`, for which the activation in assay [1] worked out at -10.1%. In addition, the Potency entry in assay [2] was “inactive”.

On to `CN1CCN(Cc2c(O)ccc3c2oc(=O)c2ccccc23)CC1`, for which the activation in assay [1] worked out at 13.2%. Besides, in assay [2], the Potency entry is “inactive”.

`COC(=O)c1ccc(/C=N\n2c(C)nnc2C)cc1`: in assay [1], the activation is 10.1%. Also, the Potency result in assay [2] was “inactive”.

On to `CC(C)CO/N=C1/C[C@@H](O)[C@@H](O)[C@@H]2[C@@H]3C(=O)N(C[C@@H]4CCCO4)C(=O)[C@H]3CC[C@@H]12`, for which the activation was 4.27% in assay [1] and -4.09% [at 11.4 µM] (inactive) in assay [2].

`CCc1cc(=O)oc2cc(OCC(=O)N3CCCc4ccccc43)ccc12`: the activation in assay [1] was -4.75%. Further, the Potency in assay [2] was 25.1 µM (active).

For `O=C(CCn1c(=O)oc2ccccc21)Nc1ccon1`, in assay [1], the activation was 5.04%. Besides, the Potency result in assay [2] was “inactive”.

As to `O=C(COC(=O)CCC(=O)c1cccs1)NCc1ccco1`, in assay [1], the activation came out at 10.5%. Further, the Potency entry in assay [2] is “inactive”.

As for `O=C1C(c2[nH]c3ccccc3c2O)=Nc2ccccc21`, the activation in assay [1] was -17.9%. Besides, the Potency result in assay [2] was “inactive”.

Regarding `CCc1ccccc1NC(=O)c1cccs1`, in assay [1], the activation is -1.56%. In assay [2], the Potency entry is “inactive”.

On to `C/C(CCN1CCc2nc(-c3ccccc3)c(-c3ccccc3)cc2C1)=N\O[C@@H](C)c1cn([C@@H]2COC[C@@H]2O)nn1`, for which the values for the activation in assay [1] and in assay [2] were 0.56% and 6.46% [at 11.4 µM] (inactive), respectively.

Consider `CC(C)N(C(=O)Cn1c(SCC(=O)N2CCN(c3ccccc3)CC2)nc2ccccc21)C(C)C`, for which, in assay [1], the activation worked out at 11.2%. In addition, in assay [2], the Potency entry was “inactive”.

As to `CCOc1cc(/C=N/O)cc(Br)c1OC`, the results for the activation in assay [1] and in assay [2] were 15% and 4.51% [at 11.4 µM] (inactive), respectively.

In the case of `O=C(CN1C(=O)NC2(CCCCC2)C1=O)NCCC1=CCCCC1`, in assay [1], the activation stood at 3.28%. Moreover, the Potency in assay [2] is 12.6 µM (active).

Regarding `CCc1c(C)sc(NC(=O)OC)c1C(=O)N1CCOCC1`, the activation in assay [1] is -1.6%. Besides, the Potency result in assay [2] was “inactive”.

Turning to `Oc1ccc(Cl)cc1/C=N/c1nc2ccccc2[nH]1`, the activation in assay [1] was 6.32%; in assay [2], 0.206% [at 11.4 µM] (inactive).

Take `O=C(CC1Nc2ccccc2NC1=O)Nc1ccccc1` (stereo not drawn): the activation in assay [1] turned out to be -1.43%. Besides, the Potency result in assay [2] was “inactive”.

As to `CCOC(=O)N/N=C1/C[C@@H](O)[C@@H](O)[C@@H]2[C@@H]3C(=O)N(CC)C(=O)[C@H]3CC[C@H]12`, the activation in assay [1] was 2.56%; in assay [2], 5.56% [at 11.4 µM] (inactive).

With `COc1cccc([C@H]2Oc3ccc(OC)cc3/C(=N\OCC[C@@H]3C=C[C@H](OC(C)=O)[C@H](COC(C)=O)O3)[C@@H]2O)c1`, the figures for the activation in assay [1] and in assay [2] were 1.81% and 9.23% [at 11.4 µM] (inactive), respectively.

With `Cc1ccc(S(=O)(=O)N2CCCC2CO)cc1` (stereo not drawn), the activation in assay [1] is -3.4%; in assay [2] it was -5.75% [at 11.4 µM] (inactive).

As to `CCOc1ccccc1Oc1cn[nH]c1-c1ccc(OC)cc1O`, the activation in assay [1] was determined as 7.48%. For the same compound, the Potency result in assay [2] is “inactive”.

Consider `COC(=O)C1=C(C)N(Cc2ccccc2)C2=C3C(=O)N(c4ccccc4)C(=O)C3[C@@](O)(C(=O)OC)C(=O)N2C1c1ccccc1` (stereo partly drawn), for which the activation in assay [1] is 9.18% and 2.67%; in assay [2] it was -0.785% [at 11.4 µM] (inactive) and 7.43% [at 11.4 µM] (inactive).

Take `CCC1C(C#N)=C(SC)NC2=C1C(=O)CC(C)(C)C2` (stereo not drawn): the activation in assay [1] is 9.37%; in assay [2], 4.61% [at 11.4 µM] (inactive).

As for `CCNCCCNCCCNCCCNCC`, the activation in assay [1] was -2.31%. For the same compound, the Potency result in assay [2] was “inactive”.

For the compound `COC(=O)c1cn(-c2ccccc2)nc1-c1cccnc1`, the activation in assay [1] is 9.42%. The Potency entry in assay [2] is “inactive”.

With `COC(=O)[C@@H]1CC[C@H](C)[C@@H](c2ccc(C)cc2)N1C(=O)c1ccc(/C=N\OC[C@@H](O)COCc2ccco2)cc1`, the activation is 44.4% in assay [1] and 16.9% [at 11.4 µM] (inactive) in assay [2].

On to `CCC(C)(C)N=C(NC#N)Nc1cccnc1`, for which the activation in assay [1] turned out to be 0.273%. In addition, the Potency entry in assay [2] is “inactive”.

In the case of `CC(C)(C)c1ccc(OC2C=CC(C#Cc3ccccc3)OC2CO)cc1` (stereo not drawn), the activation was 12.6% in assay [1] and 1.96% [at 11.4 µM] (inactive) in assay [2].

On to `Cc1ccc(C(=O)CS(C)(=O)=O)cc1`, for which the activation in assay [1] came to 1.73%. For the same compound, in assay [2], the Potency entry is “inactive”.

Regarding `CC(C)(C)c1ccc(NC(=O)NCc2ccco2)cc1`, the activation in assay [1] stood at 3.69%. Besides, in assay [2], the Potency was 3.98 µM (active).

As to `COC(=O)C1(Cc2ccccc2)C=C2C(=C(C)C(=O)C2C)CN1` (stereo not drawn), the activation in assay [1] was 7.11%. For the same compound, the Potency result in assay [2] was “inactive”.

For `COc1ccc(O)c(C=Nc2cc(C)on2)c1`, in assay [1], the activation is -5.94%. In addition, the Potency entry in assay [2] was “inactive”.

In the case of `O=C(Cl)c1ccccc1[N+](=O)[O-]`, the activation in assay [1] was determined as 27%. Further, the Potency result in assay [2] was “inactive”.

As to `COc1ccc(-c2cc(C(=O)NC(C(=O)O)C(C)C)c(C)o2)cc1OC` (stereo not drawn), the activation in assay [1] is 6.63%. Moreover, the Potency result in assay [2] was “inactive”.
